Screening results: PubChem BioAssay, National Center for Advancing Translational Sciences (NCATS)
D3 antag: D3 dopamine receptor (human) antagonism | P35462 | D3R cells, DiscoveRx beta-arrestin luminescence, antagonist mode; active compounds read low | max response, negative = inhibition, % | 2.5% of 360,000 active; in the data active means max response below about -50%; inconclusive means no clear call, values can overlap the other calls
Target sequence (P35462 whole entry, looked up): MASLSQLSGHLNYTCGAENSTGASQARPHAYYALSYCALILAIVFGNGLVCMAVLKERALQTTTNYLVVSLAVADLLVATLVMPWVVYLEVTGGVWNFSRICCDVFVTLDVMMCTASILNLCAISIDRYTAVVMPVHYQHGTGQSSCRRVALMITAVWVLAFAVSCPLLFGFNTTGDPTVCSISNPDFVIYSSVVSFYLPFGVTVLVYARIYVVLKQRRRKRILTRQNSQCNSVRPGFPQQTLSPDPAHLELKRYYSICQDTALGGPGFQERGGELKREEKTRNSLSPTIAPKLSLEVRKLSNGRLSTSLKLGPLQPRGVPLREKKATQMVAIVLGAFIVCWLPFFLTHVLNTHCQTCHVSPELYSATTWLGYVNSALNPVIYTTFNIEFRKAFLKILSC
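Cells plated overnight at 1500 cells/well, then exposed to library compounds with dopamine controls for 90 minutes at 37 degrees C. DiscoveRx reagent added for 30–60 minutes at room temperature; luminescence read, quantitative HTS format.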
D3 ag: agonists of human D3 dopamine receptor; 0.58% of 410,000 active; P35462; max activation, %; D3R DiscoveRx beta-arrestin cells, luminescence, 90 min; in the data active means max activation above about 30%
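Agonist mode: compounds and dopamine controls were applied to plated cells for 90 min at 37 degrees C after an overnight attachment at 1500 cells/well. Luminescent read-out followed 30 - 60 minutes at room temperature with DiscoveRx detection reagent.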
D1 potentiator: potentiators of human D1 dopamine receptor. 0.036% of 360,000 active. HEK293 TREx D1 cells, calcium flux, dopamine EC20 potentiation. AID 504651. potentiation, % at 10 µM. P21728; in the data active means potentiation above about 30%
D1 antagonist: human D1 dopamine receptor antagonism. HEK293 TREx D1 cells, calcium flux, dopamine EC80; active compounds read low. activity change, negative = inhibition, % at 10 µM. 3.2% of 360,000 active. AID 504652; in the data active means activity change below about -30%
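Allosteric or orthosteric antagonism assessed as attenuation of the calcium response to EC80 dopamine, added 180 s after compound, in induced HEK293 Trex D1 cells loaded with no-wash calcium dye.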
D1 agonist: agonists of human D1 dopamine receptor | P21728 | HEK293 T-REx D1 cells, calcium flux, agonist mode | activation, % at 2 µM | 1% of 360,000 active | AID 504660; in the data active means activation above about 30%
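Agonism was scored from calcium flux recorded over 180 s (1 read/s) after pintool compound addition, following a 10-cycle baseline. Cells were inducible force-coupled HEK293 TREx D1, plated overnight at 30 C and loaded with no-wash calcium dye.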
Each line names hits and unclear results; the compound was inactive in the other large screens. In the library only some 6% were active in any assay of this set; here they are far more common.

CNCC(=O)N[C@@H](CCCN=C(N)N)C(=O)N[C@H](C(=O)N[C@@H](Cc1ccc(O)cc1)C(=O)N[C@H](C(=O)N[C@@H](Cc1cnc[nH]1)C(=O)N1CCC[C@H]1C(=O)N[C@@H](C)C(=O)O)C(C)C)C(C)C	none (no result: D3 antag, D1 potentiator, D1 antagonist, D1 agonist)
NC(=O)c1ccccc1OCC(=O)O	none
COc1cc(NS(=O)(=O)c2ccc3c(c2)CCCN3C(C)=O)cc(OC)c1OC	none (no result: D3 antag)
Cc1c(C)n(CCc2ccccc2)c2ncnc(NCCCO)c12	D1 antagonist -32
CSc1nc(NCc2ccco2)c2c3c(sc2n1)CN(C)CC3	D1 antagonist -42 (no result: D3 antag, D3 ag)
CCCc1nc(SCC(=O)c2ccccc2)c2c(=O)n(C)c(=O)n(C)c2n1	D3 ag 31
Cn1cc(CNCc2ccccc2OCC(O)CN2CCc3ccccc3C2)cn1 (stereo unspecified)	D3 antag -71
CC(=O)c1c(C)[nH]c(C(=O)NCc2ccco2)c1C	D1 antagonist -64
COc1ccc(Cc2n[nH]c(=S)o2)cc1	none
Cc1ccc(C)c(N2CCN(CCCNC(=O)c3cnn(-c4ccccc4)c3C3CCN(C(=O)OC(C)(C)C)CC3)CC2)c1	D1 antagonist -42 (no result: D3 antag)
CCOC(=O)CC1(C)Oc2cc(Cl)ccc2N1S(=O)(=O)c1ccc(C)cc1 (stereo unspecified)	none (no result: D1 potentiator, D1 antagonist, D1 agonist)
CC(C)CN(CC(C)C)S(=O)(=O)N1CCC(C(=O)NCc2cccnc2)CC1	none
COC(=O)c1ccccc1NC(=O)C1CCCCC1C(=O)O (stereo unspecified)	none
Cc1ccc(C)c(NC(=O)Cn2nc(-c3ccccc3)nc2-c2ccccc2)c1	D1 antagonist -33
COc1ccc(Cn2c(N)c(C#N)c3nc4ccccc4nc32)cc1	none
FC(F)(F)C(F)(F)C(F)(F)c1nnc2ccc(N3CCOCC3)nn12	D3 antag inconclusive, D1 antagonist -73.3
CC(=O)N1CCc2c(sc3c2c(=O)n(-c2ccccc2Cl)c(=O)n3C)C1	D3 ag 30.9 (no result: D3 antag)
CCOc1cc2c(cc1OCC)CN(C(=O)c1cccc(S(=O)(=O)N3CCCC3)c1)CC2	D1 antagonist -36
CN(CCOc1ccc(Cl)cc1)C(=O)C1CCN(C(=O)c2ccc(F)cc2)CC1	D1 antagonist -32.9
Cc1ccc2cc(CCNC(=O)c3ccco3)c(=O)[nH]c2c1	D3 antag -103
O=C(NCCNc1ccc([N+](=O)[O-])cc1)c1cccs1	none
CSc1ccc(/C=C/c2ccc3cccc(O)c3n2)cc1	D3 antag -58.2
Cn1nc(C(=O)N2CCN(c3ccccc3F)CC2)c2c1-c1ccccc1SC2	D1 antagonist -35 (no result: D3 antag)
CCCCN(CCCNC(=O)C1CCN(S(=O)(=O)N2CCOCC2)CC1)c1ccccc1	D1 antagonist -35
COC(=O)c1ccc(NC(=O)CC2C(=O)N(c3ccc(Cl)cc3)C(=O)N2Cc2cccs2)cc1 (stereo unspecified)	none (no result: D3 antag)
Oc1cccc2ccc(/C=C/c3ccccc3Br)nc12	D3 antag -114
Oc1ccc(CNc2ccc(C(F)(F)F)cc2Cl)c2cccnc12	none (no result: D3 antag, D3 ag)
O=C(NCCc1ccc(Cl)cc1)C1CCC(=O)N1Cc1ccccc1Cl (stereo unspecified)	none
Cc1ccc(S(=O)(=O)N2CCN(C(=O)COC(=O)/C=C/c3ccc(OC(F)F)cc3)CC2)cc1	none (no result: D1 potentiator, D1 antagonist, D1 agonist)
COc1cc(C2C(=O)N(C3CCCCC3)CC(=O)N2CCC2=CCCCC2)ccc1OC(C)C (stereo unspecified)	none (no result: D3 antag)
OCCN1CCN(C2CCC(c3ccc(F)cc3)c3ccc(F)cc32)CC1 (stereo unspecified)	D3 antag -62.7 (no result: D1 potentiator, D1 antagonist, D1 agonist)
CCCC12CN3CC(C)(CN(C1)C3c1cn(C)c3ccccc13)C2=O (stereo unspecified)	none (no result: D3 antag)
CCS(=O)(=O)N1CCN(c2ccccc2F)CC1	none
Cc1ccc(NC(=O)C(OC(=O)c2ccc(O)cc2)c2ccccc2)cc1Cl (stereo unspecified)	D1 antagonist -41
Nc1nc(C2CCOCC2)cs1	none
CCS(=O)(=O)c1ccc(O)c(Nc2cc(C)nc(SC)n2)c1	none (no result: D3 antag)
CCOc1cc(S(=O)(=O)NCc2cccs2)ccc1Cl	D1 antagonist -37
CN1CCN(Cc2nc3c(c(=O)n(C)c(=O)n3C)n2CCCc2ccccc2)CC1	D3 antag -52
COc1ccc(NC(=O)CN(c2ccc([N+](=O)[O-])cc2)S(=O)(=O)c2ccccc2)cc1	D1 agonist 33
COCCCNC(=S)Nc1cc(C)c(C)cc1C	none
C[C@@H]1CN([C@H](C)CO)C(=O)c2c(c3ccccc3n2C)-c2ccccc2CO[C@H]1CN(C)C(=O)NC1CCCCC1	none (no result: D1 potentiator, D1 antagonist, D1 agonist)
CCN(CC(=O)NCc1cccs1)C(=O)C1CC(=O)N(c2ccc(OC)cc2OC)C1 (stereo unspecified)	D1 antagonist -34
O=C(N/N=C/c1ccc(Br)s1)c1ccco1	none
COc1cccc(CNC(=O)CCC(=O)N2CC(C)Sc3ccccc32)c1 (stereo unspecified)	none (no result: D3 antag)
C/C(=N\NC(=S)NCc1ccccc1)c1ccc2c(c1)OCCO2	D1 antagonist -31
O=C(CN1CCCCC1)Nc1ccc(F)c(Cl)c1	D3 antag -58
CCCN(CC)C(CC)C(=O)Nc1c(C)cccc1C (stereo unspecified)	none (no result: D3 antag, D1 potentiator, D1 antagonist, D1 agonist)
COc1ccc(C(=O)N/C(=C\c2ccco2)C(=O)OCc2ccco2)cc1	none
Cc1nn2c(-c3ccco3)ccnc2c1-c1ccc(Cl)cc1	none (no result: D3 antag)
O=C(Nc1nnc([C@@H]2C[C@H](O)[C@@H](CO)O2)s1)c1cccc2ccccc12	D3 antag inconclusive (no result: D1 potentiator, D1 antagonist, D1 agonist)
COC(=O)c1cccc(NC(=O)CN2CCN(Cc3ccccc3)CC2)c1	D3 antag -50
O=S(=O)(c1ccc2c(c1)OCCO2)N1CCN(S(=O)(=O)c2cccc(Cl)c2F)CC1	none (no result: D3 antag, D3 ag)
COC1=C/C(=C/c2c(N)n3cc(C)sc3nc2=O)C=CC1=O	D1 agonist 30
Cc1ccc(C)c(Cn2cnc3c(cnn3C(C)(C)C)c2=O)c1	D1 agonist 41
COCCCNC(=O)C1CCN(c2nc3ccc(Cl)cc3[nH]2)CC1	none (no result: D3 antag)
COc1ccc(CN2C(=O)CSCC2(C)C(=O)NCc2ccccc2)cc1OC (stereo unspecified)	none (no result: D1 potentiator, D1 antagonist, D1 agonist)
Oc1cccc2ccc(/C=C/c3cccs3)nc12	D3 antag -57
O=C(NNC(=O)c1ccccc1[N+](=O)[O-])c1ccc(NC(=O)c2ccccc2)cc1	D1 antagonist -38
Cc1ccc(C(=O)NCC(=O)NCC(=O)OCC(=O)c2ccc(F)cc2)cc1	D3 antag inconclusive, D1 antagonist -52
COc1ccc(NC(=O)C2Cc3c(-c4cccc(C(N)=O)c4)ccnc3O2)cc1 (stereo unspecified)	none (no result: D1 potentiator, D1 antagonist, D1 agonist)
CCOC(=O)c1cnc2ccc(OC)cc2c1Nc1ccc(OCc2ccccc2Cl)cc1	none (no result: D3 antag)
CCOC(=O)c1ccc(NC(=O)c2nc[nH]c2C(=O)NCCCCCNC(=O)OC(C)(C)C)cc1	D3 ag 52
CC(=O)c1ccc(NC(=O)c2cc(C3CC3)nc3c2c(C)nn3-c2ccc(C)cc2)cc1	none (no result: D3 antag)
